# From PubChem BioAssay
# Hits are enriched below; roughly 4.7% of the tested compounds scored in any of these assays.
# ATXN2 expr inh: ATXN2 expression inhibition | HEK-293 ATXN2-luciferase reporter, luminescence, 24 h | Potency, µM (top dose mostly 57 µM), without a hit: top-dose activity change, negative = inhibition, usual class: inhibitors | 0.72% of 360,000 active | AID 1745845; also: potency is read from the fitted curve at half-maximal effect; % is scaled to controls: 0 for no effect and ±100 for the full control effect; nearly all actives have a fitted effect of over 55% in size
#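 qHTS (up to 57 uM final) was run with 24 h compound exposure of reporter cells at 37 °C. Each well was multiplexed: SteadyGlo luminescence measured ATXN2-luciferase expression after a fluorogenic Gly-Phe-AFC viability readout (25 uM final).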
# DRD3 agonist: agonists of human D3 dopamine receptor; P35462; D3R DiscoveRx beta-arrestin cells, luminescence, 90 min; max activation, %; 0.58% of 410,000 active; in the data active = max activation above about 30%; also: 0% is about no effect
# Target sequence (P35462 whole entry, looked up): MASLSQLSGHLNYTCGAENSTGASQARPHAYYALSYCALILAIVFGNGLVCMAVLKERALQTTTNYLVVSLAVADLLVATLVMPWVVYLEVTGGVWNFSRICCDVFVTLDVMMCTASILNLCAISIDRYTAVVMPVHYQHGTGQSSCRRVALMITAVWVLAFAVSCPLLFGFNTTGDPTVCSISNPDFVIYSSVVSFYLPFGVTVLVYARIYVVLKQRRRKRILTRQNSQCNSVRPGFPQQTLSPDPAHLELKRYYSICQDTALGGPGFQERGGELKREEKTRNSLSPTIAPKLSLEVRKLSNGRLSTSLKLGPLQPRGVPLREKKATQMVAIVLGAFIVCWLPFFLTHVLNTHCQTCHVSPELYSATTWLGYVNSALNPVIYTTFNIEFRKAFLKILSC
#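 Cells at 1500/well, incubated overnight, then treated with pinned compounds (dopamine as control) for 90 min at 37 degrees C. DiscoveRx reagent added for 30 - 60 minutes at room temperature; luminescence read.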
# HepG2 viability: HepG2 cytotoxicity, counter-screen for TGF-b inhibitors; AID 588856; 0.76% of 410,000 active; HepG2 CAGA-GFP viability, ATP luminescence, 18 h; Potency, µM (titrated, usually from 46.1 µM), for inactives: at the top dose activity change, negative = cytotoxicity, hits mostly cytotoxic; also: potency is read from the fitted curve at half-maximal effect
#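 CellTiter-Glo luminescence gave cytotoxicity after 18 hours at 37 degrees C. The cells were HepG2 CAGA-GFP in 1% FBS DMEM, stimulated with 500 pg/mL TGF-beta after compound addition. %Activity was normalised to no-cell wells (complete cell-killing) and DMSO (no toxicity), and curves were fitted and classified.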
# TGFb inhibitor: blocks TGF-b signaling | HepG2 CAGA-GFP TGF-b/SMAD3 reporter, GFP fluorescence, 18 h; TGF-beta stimulated, 500 pg/mL final | Potency, µM (titrated, usually from 46.1 µM), without a hit: top-dose activity, negative = inhibition, actives largely listed as inhibitors | 1.2% of 410,000 active | AID 588855; also: potency is read from the fitted curve at half-maximal effect; % is scaled to controls: 0 for no effect and ±100 for the full control effect; nearly all actives have a fitted effect of over 65% in size
#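 HEPG2 CAGA-GFP reporter cells (1000/well, DMEM with 1% FBS) received compounds, then recombinant TGF-beta at 500 pg/mL final for 18 hours at 37 degrees C. Per-cell GFP summed per well was normalised to unstimulated and stimulated DMSO controls before curve fitting.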
# DRD3 antagonist: antagonists of human D3 dopamine receptor; P35462; D3R cells, DiscoveRx beta-arrestin luminescence, antagonist mode; hits give low values; max response, negative = inhibition, %; 2.5% of 360,000 active; in the data active = max response below about -50%; inconclusive = no clear call, values can overlap the other calls; also: % is scaled to controls: 0 for no effect and ±100 for the full control effect
#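 Cells plated overnight at 1500 cells/well, then exposed to library compounds with dopamine controls for 90 minutes at 37 degrees C. DiscoveRx reagent added for 30–60 minutes at room temperature; luminescence read, quantitative HTS format.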
# S2 tox: cell viability loss in ATXN counter-screen. 0.49% of 400,000 active. S2 cells (HEK-293 line with an ATXN2-luciferase reporter) viability, CellTiter-Fluor protease fluorescence, 24 h. Potency, µM (highest dose often 56.7 µM), actives largely listed as cytotoxic; also: potency is read from the fitted curve at half-maximal effect; nearly all actives have a fitted effect of over 40% in size
# Starred values were filed as active, the others as inactive; i = inactive; u = inconclusive; x = no result given. Unless noted, calls follow the shape of the dose curve; as a rule, active = well fitted curve in the direction sought with a large enough effect; inconclusive = small, poorly fitted or top-dose-only effect, or another doubt; inactive = no such curve, though single readings can be large; an effect the other way counts as inactive or inconclusive.
SMILES,ATXN2 expr inh,DRD3 agonist,HepG2 viability,TGFb inhibitor,DRD3 antagonist,S2 tox
COc1ccc(N=CC2=C(O)c3ccccc3C2=O)c(OC)c1,u,-4.1,12.6%,-5.1%,-57.9*,i
Cc1ccc(OCCN2CCN(C)CC2)c([N+](=O)[O-])c1,0.0%,7.2,5.8%,8.7%,-53.1*,i
CCOc1ccccc1Nc1ccnc2cc(Cl)ccc12,u,-1.6,-15.2%,u,5.4,u
Cn1c(CCN2CCCCC2)nc2cc(NS(=O)(=O)c3ccc(Cl)cc3)ccc21,11.5%,-5.2,-53.9%,-8.3%,-72.5*,i
CN(CCO)C(=O)c1cn(C2CCCN(Cc3cccc4ccccc34)C2)nn1 (configuration not stated),x,x,x,x,x,i
COc1ccc(S(=O)(=O)Nc2cccc(-c3ccc(N4CCCC4)nn3)c2)cc1F,-30.6%,1.5,-10.2%,u,x,i
CCC(=O)N1CCN(c2ccc(NC(=O)c3ccc(C#N)cc3F)cc2Cl)CC1,-25.4%,17.2,-11.7%,5.8%,6.3,i
Cn1ccc(C(=O)NCC2CCC3(CCN(Cc4ccc(F)cc4F)CC3)O2)n1 (configuration not stated),x,x,x,x,x,i
CC(=O)Nc1ccc(NS(=O)(=O)c2ccc3[nH]c4c(c3c2)CCCCC4)cc1,-21.0%,-1.8,-23.6%,u,x,i
CCOc1cc2sc(N3CCC(C(=O)Nc4ccccc4C(=O)OC)CC3)nc2cc1Br,1.9%,16.1,1.4%,-20.3%,x,i
O=[N+]([O-])c1ccc(O/N=[N+](\[O-])N2CCN(c3ncccn3)CC2)c([N+](=O)[O-])c1,x,x,-91.4%,10µM*,x,x
COc1cc(NC(=O)c2cccnc2)c(OC)cc1NC(=O)c1ccc(Br)cc1,0.2%,120.9*,-19.2%,21.7%,17.9,i
O=C(CCN1CCC(c2ccccc2)C1)c1ccc2c(c1)OCCO2 (configuration not stated),-20.4%,-86.8,-30.9%,u,-66.2*,i
Clc1cccc(-n2ncc3c(N4CCN(Cc5ccccc5)CC4)ncnc32)c1,12.3%,8.3,3.2%,0.3%,x,i
COc1cccc(-c2cccc(-c3nc(C(=O)NCc4ccc5c(c4)OCO5)cc4c3[C@H](CCO)N(S(=O)C(C)(C)C)C4)c2)c1 (some centres not stated),u,1.5,-60.1%,15.8µM*,56.6,17.8µM*
COCCNCCOCCOc1ccc(Cl)c(C)c1,-21.1%,-20.2,1.5%,21.3%,-51.8*,i
OC(c1cc(F)cc(Cl)c1)c1ncc(-c2cccc(C(F)(F)F)c2)[nH]1 (configuration not stated),u,-2.7,-67.1%,11.2µM*,-7.0,i
Cn1c(=O)c2c(O)c([N+](=O)[O-])c(=O)n(C)c2n(C)c1=O,-2.7%,-3.3,11.2µM*,-2.4%,-14.0,i
O=C(CO)[C@@H](O)[C@H](O)[C@@H](O)CO,1.7%,-16.2,x,x,x,i
Cc1cccc(N=Nc2ccc(O)c3ncccc23)c1,-27.9%,-1.6,-9.8%,u,-100.7*,10µM*
C[N+]1(CC(=O)c2ccc(Cl)c(Cl)c2)CCOCC1,x,x,-25.7%,-16.9%,x,x
CC(C)c1ccc(NC(=O)Cn2cc(S(=O)(=O)N3CCN(c4ccccc4F)CC3)c3ccccc3c2=O)cc1,-2.5%,9.7,0.6%,-11.5%,x,i
CCN(CCO)c1ccc(N=Nc2cc(C)[nH]n2)cc1,u,-9.3,-7.0%,17.8%,-51.6*,u
CCCCCCCCCCCCCCCC[N+](C)(C)CCl,-15.6%,-7.2,-127.4%,u,3.4,u
CCOC(=O)C1=C(N)Oc2cc(O)ccc2C1c1cccnc1 (configuration not stated),6.9%,3.4,-18.8%,-0.6%,37.2,i
